From publication PMC10726135, “HNF4α isoforms regulate the circadian balance between carbohydrate and lipid metabolism in the liver” come the findings set out here.

The full ranking holds about 18,000 sequences; the median of “log2 normalized intensity” is about 0.39, and the highest 2% start at about 6.6. The list comes from a sample in which the highest values are over-represented; it also holds similar and randomly drawn sequences.

This test deals with T1, HNF4alpha2 (COS-7 nuclear extract) (Homo sapiens, UniProt P41235 1-474).
T1 sequence: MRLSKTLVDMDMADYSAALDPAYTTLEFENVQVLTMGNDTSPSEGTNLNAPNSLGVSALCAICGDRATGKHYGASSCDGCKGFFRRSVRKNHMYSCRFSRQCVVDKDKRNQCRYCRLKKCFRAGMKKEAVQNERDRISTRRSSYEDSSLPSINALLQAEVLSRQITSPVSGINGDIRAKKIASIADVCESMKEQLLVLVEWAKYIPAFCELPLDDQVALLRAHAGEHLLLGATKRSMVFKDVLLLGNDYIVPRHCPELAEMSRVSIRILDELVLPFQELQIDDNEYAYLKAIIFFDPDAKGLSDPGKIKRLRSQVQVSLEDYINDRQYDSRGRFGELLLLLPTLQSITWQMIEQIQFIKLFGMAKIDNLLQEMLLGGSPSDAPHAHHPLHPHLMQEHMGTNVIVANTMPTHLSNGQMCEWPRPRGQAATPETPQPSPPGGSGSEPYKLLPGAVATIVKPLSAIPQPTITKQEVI
Put plainly: protein-binding microarray; COS-7 nuclear extract on double-stranded Agilent 4x180k PBM; binding buffer, salt, pH and temperature not given in the material; high values mean tight binding. To be noted: chain copies: 2; label: 3' end of strand 1 on the slide; dsDNA, one strand shown. In a few lines: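 The binding signal is Agilent software's gProcessedSignal after background correction and normalization. Arrays were a custom Agilent SurePrint G3 4x180k design of double-stranded ~60-nt oligonucleotides with ~44,000 test sequences in quadruplicate, probed with nuclear extracts of COS-7 cells transiently expressing a human HNF4α isoform. Scans were made at 2-µm resolution on an Agilent G2565CA scanner.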
In the case of “TCAGATAGCTTTAGCCGGACTTTGTCCTTTGCCTAGGGAGATTAGAGTATCGGTCGA”, the binding signal is 7.78 log2 normalized intensity.
On to “CCTAAGCCTTATTATCTGCTTTTATGACCTGCCTAGGGAGATTAGAGTATCGGTCGA”, for which the binding signal was 3.06 log2 normalized intensity.
As for “TCTCGCTGCTTCGGCCTTTGACCTCGTGATGCCTAGGGAGATTAGAGTATCGGTCGA”, the binding signal worked out at 6.52 log2 normalized intensity.
For the sequence “CCCTTTGGCCTTTCTAATTATTTACAGGGAGCCTAGGGAGATTAGAGTATCGGTCGA”, the binding signal came to 0.82 log2 normalized intensity.
The value for “CCCCCTTTTGCTTTCCGTTAGGCTACAGTGGCCTAGGGAGATTAGAGTATCGGTCGA” was 1.03 log2 normalized intensity; that for “GAACAGGTCAAAGGTCAGTTTCTTTAAGACGCCTAGGGAGATTAGAGTATCGGTCGA” was 7.04 log2 normalized intensity; that for “CAAGCTTGATCCAGGATCCTTCTTGACCAGGCCTAGGGAGATTAGAGTATCGGTCGA” was 0.316 log2 normalized intensity.
Next, “CCACTCTTTTTTAGACTTTGACCTCCATATGCCTAGGGAGATTAGAGTATCGGTCGA”: 7.61 log2 normalized intensity; “TTTTCAACATATACTTTGAACTTGTTTTTTGCCTAGGGAGATTAGAGTATCGGTCGA”: 2.27 log2 normalized intensity.
The value for “TGTGATGTGAAGAGTGTGGACTTTCACCTCGCCTAGGGAGATTAGAGTATCGGTCGA” was 8.12 log2 normalized intensity; that for “ATTAGAGAACATGTACTTTGTACTGCTTATGCCTAGGGAGATTAGAGTATCGGTCGA” was 4.15 log2 normalized intensity.
In the case of “GGACAATCATTGTGCAACCTGGACATTGGCGCCTAGGGAGATTAGAGTATCGGTCGA”, the binding signal was found to be 2.08 log2 normalized intensity.
Next, “TATTCCAGGCACAAGAATGGTCATTCTCTGGCCTAGGGAGATTAGAGTATCGGTCGA”: -0.977 log2 normalized intensity; “GCCACCTTGGTGAGAGATTAAACATGCTCTGCCTAGGGAGATTAGAGTATCGGTCGA”: 0.469 log2 normalized intensity; “CAACTGACATCTGGAAATGTTTGTAGGGACGCCTAGGGAGATTAGAGTATCGGTCGA”: 0.308 log2 normalized intensity.
“AGAAGGAAAAGGCCTGACCTTTGCCCTCTGGCCTAGGGAGATTAGAGTATCGGTCGA”: the binding signal was found to be 10.1 log2 normalized intensity.
Next, “TAATCAGAGCAGGAATTCTGATCTTTGACCGCCTAGGGAGATTAGAGTATCGGTCGA”: 7.18 log2 normalized intensity; “TGGTATGCTAGAGTACTTGGACTTTAACCTGCCTAGGGAGATTAGAGTATCGGTCGA”: 9.48 log2 normalized intensity; “CATGGGTCTCTTCCTCAGTTTGTTCTTGGGGCCTAGGGAGATTAGAGTATCGGTCGA”: 1.18 log2 normalized intensity.
Regarding “CATGTTAATTTAAATAACAAGGATAGCGTCGCCTAGGGAGATTAGAGTATCGGTCGA”, the binding signal came out at -0.878 log2 normalized intensity.
Next, “TAGGAGACTGTCTTAGGAAAGAACAGGTCAGCCTAGGGAGATTAGAGTATCGGTCGA”: 1.14 log2 normalized intensity.
Next, “ATGGTGGCCATTCTGATTTGATAAGATGTGGCCTAGGGAGATTAGAGTATCGGTCGA”: 0.774 log2 normalized intensity; “CTCGGCATCATGCCCTTTGGCCCCCAGAGCGCCTAGGGAGATTAGAGTATCGGTCGA”: 6.14 log2 normalized intensity.
“TTCTGTTCAATGGTGCTTTTGATATTGTTGGCCTAGGGAGATTAGAGTATCGGTCGA”: the binding signal worked out at 2.06 log2 normalized intensity.
Regarding “CTGGTGTGCTTTCTGTCCTCTCAAAGTCCAGCCTAGGGAGATTAGAGTATCGGTCGA”, the binding signal is 3.7 log2 normalized intensity.
For “AAGAAAAGCCTTGTGGCAGTGAGAACAGGTGCCTAGGGAGATTAGAGTATCGGTCGA”, the binding signal amounted to 0.143 log2 normalized intensity.
The value for “TTAAATCCTATCCTAGGGTTAAAGTCTACAGCCTAGGGAGATTAGAGTATCGGTCGA” was 4.31 log2 normalized intensity.
For “TTTTTTCAAGTGTTAGCTGTTTCCAAATATGCCTAGGGAGATTAGAGTATCGGTCGA”, the binding signal was found to be 1.42 log2 normalized intensity.
Next, “AGTGGAGAAATAACATTAATGGAAATGCCTGCCTAGGGAGATTAGAGTATCGGTCGA”: -0.84 log2 normalized intensity.
“TGGGTATGTCTGTAGGTAAGCACAAAGTACGCCTAGGGAGATTAGAGTATCGGTCGA”: the binding signal came out at 1.92 log2 normalized intensity.
In the case of “CTATCATTATCTCTCACTGCAGAAACTCTGGCCTAGGGAGATTAGAGTATCGGTCGA”, the binding signal was 1.35 log2 normalized intensity.
As for “CTGCCTTAGTCCCAGTATGGTCTCAGTAATGCCTAGGGAGATTAGAGTATCGGTCGA”, the binding signal amounted to -0.127 log2 normalized intensity.
Next, “GGATAATGTGCCCTTTGTACCTGGGGCAAAGCCTAGGGAGATTAGAGTATCGGTCGA”: 5.03 log2 normalized intensity; “ACCTTTGTCCTCATTGAGCCCTCCCCTTGTGCCTAGGGAGATTAGAGTATCGGTCGA”: 4.33 log2 normalized intensity; “ACACTGCCATTTAAAAGTTTCCCTTGATCAGCCTAGGGAGATTAGAGTATCGGTCGA”: 0.876 log2 normalized intensity.
The value for “ACTTCTTTGTGATGTGTGGATTCAGCTCACGCCTAGGGAGATTAGAGTATCGGTCGA” was 1.29 log2 normalized intensity; that for “CTGAGATAGTCATTCTTCTACAGTGTTTACGCCTAGGGAGATTAGAGTATCGGTCGA” was 0.901 log2 normalized intensity; that for “ATGGTCAGTGTTGATAAGAAAGCTGCAGTCGCCTAGGGAGATTAGAGTATCGGTCGA” was 0.747 log2 normalized intensity.
The value for “AGCAGCCTCAGTGGCTCACAAATGGAGTTTGCCTAGGGAGATTAGAGTATCGGTCGA” was 0.801 log2 normalized intensity; that for “GTTTAACTGACCCAGGGAGAAAGGTCAGGGGCCTAGGGAGATTAGAGTATCGGTCGA” was 2.86 log2 normalized intensity.
As to “TTCCAAAGGTCACCCGTATTCCTTAGCTTAGCCTAGGGAGATTAGAGTATCGGTCGA”, the binding signal was found to be 1.6 log2 normalized intensity.
Next, “ACAGATGTAGACATTGGAATGCGGGCTCCAGCCTAGGGAGATTAGAGTATCGGTCGA”: -0.394 log2 normalized intensity; “TGCCCCTTCACATATTTTGAAAGAAAGAGAGCCTAGGGAGATTAGAGTATCGGTCGA”: 1.68 log2 normalized intensity.
